# Experimental data reported in PMC4336329 (PLoS ONE, 2015).
# The campaign covered roughly 310,000 compounds. About 14,000 (4.5%) showed an effect of 50% or more. The effect is printed as a negative number. The list comes from a sample in which strong results are over-represented; it also holds similar structures and randomly drawn compounds.
# Target: human ether-à-go-go-related gene (hERG) potassium channel (human, UniProt Q12809)
# Assay: primary screen, population patch clamp on CHO cells stably expressing hERG; higher = less effect of the substance
# 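Also: peak tail current of the secondary pulse compared with the same well before compound.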
# Chain of human ether-à-go-go-related gene (hERG) potassium channel (Q12809 whole entry, looked up): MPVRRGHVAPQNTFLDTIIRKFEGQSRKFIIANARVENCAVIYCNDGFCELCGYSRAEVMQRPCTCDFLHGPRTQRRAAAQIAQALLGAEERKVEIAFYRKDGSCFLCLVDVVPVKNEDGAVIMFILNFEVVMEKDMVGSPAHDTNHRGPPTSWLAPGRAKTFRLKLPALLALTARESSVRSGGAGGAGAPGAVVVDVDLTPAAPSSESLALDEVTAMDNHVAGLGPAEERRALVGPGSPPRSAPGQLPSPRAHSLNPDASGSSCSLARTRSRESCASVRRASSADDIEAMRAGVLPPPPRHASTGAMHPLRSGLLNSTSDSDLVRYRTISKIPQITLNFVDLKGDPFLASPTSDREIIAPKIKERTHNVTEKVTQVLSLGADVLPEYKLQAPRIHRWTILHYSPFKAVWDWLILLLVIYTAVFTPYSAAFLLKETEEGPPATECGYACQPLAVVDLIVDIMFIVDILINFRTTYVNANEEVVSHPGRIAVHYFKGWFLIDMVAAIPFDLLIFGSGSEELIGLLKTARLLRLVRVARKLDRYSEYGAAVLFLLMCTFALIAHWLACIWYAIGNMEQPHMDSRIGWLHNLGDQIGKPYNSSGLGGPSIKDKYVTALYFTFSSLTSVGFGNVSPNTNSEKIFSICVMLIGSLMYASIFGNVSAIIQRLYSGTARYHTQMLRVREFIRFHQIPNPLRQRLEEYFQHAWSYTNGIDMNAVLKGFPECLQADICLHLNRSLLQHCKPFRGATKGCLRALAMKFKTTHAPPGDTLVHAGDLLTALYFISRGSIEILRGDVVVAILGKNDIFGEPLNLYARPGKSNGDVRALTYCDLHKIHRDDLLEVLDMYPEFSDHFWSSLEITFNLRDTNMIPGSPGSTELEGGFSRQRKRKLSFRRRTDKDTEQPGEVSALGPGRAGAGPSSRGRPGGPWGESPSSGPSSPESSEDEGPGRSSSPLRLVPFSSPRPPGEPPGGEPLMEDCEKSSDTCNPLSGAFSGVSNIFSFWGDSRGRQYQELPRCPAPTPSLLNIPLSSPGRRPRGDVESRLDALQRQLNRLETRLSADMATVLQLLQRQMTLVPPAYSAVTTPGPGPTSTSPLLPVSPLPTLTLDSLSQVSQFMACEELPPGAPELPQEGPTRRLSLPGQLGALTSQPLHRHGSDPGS
row,SMILES,"hERG current change (%, negative = inhibition) at 10uM"
1,CC(C)CSc1oc(-c2ccco2)nc1S(=O)(=O)c1ccccc1,-19.7%
2,O=C(NNc1ccnc2cc(Cl)ccc12)C1CCCCC1,16.1%
3,CC(=O)N1c2ccccc2NC2=C(C(=O)CCC2)C1c1cccnc1 (centres unmarked),4.51%
4,CC(=O)OC1COC(n2c(O)c(N=NC(N)=S)c3ccccc32)C(OC(C)=O)C1OC(C)=O (centres unmarked),15.8%
5,CC(C)C[C@H]1CN=C(Nc2ccccc2)N1CC1CCC(C(C)(C)C)CC1 (some centres unmarked),-78.3%
6,Cc1c(NC(=O)CN2C(=O)c3ccc([N+](=O)[O-])cc3C2=O)c(=O)n(-c2ccccc2)n1C,8.89%
7,COc1ccc2c(c1)C=C(C(=O)OCc1cccnc1)CO2,3.63%
8,O=C(COc1ccc(Br)cc1)N1CCN(Cc2ccc3c(c2)OCO3)CC1,-53.9%
9,COc1ccc(OCCC(=O)OCC(=O)NC(=O)NC2CCCCC2)cc1,13.2%
10,Cc1ccc(-n2c(O)c(C=NC3CCS(=O)(=O)C3)c3ccccc3c2=O)c(C)c1 (centres unmarked),-0.346%
11,COc1ccc(CN2CCN(CC=C(C)C)C(CCO)C2)cc1Cn1cccn1 (centres unmarked),-31.2%
12,Cc1ccc(S(=O)(=O)N(C)C)cc1NC(=O)CN1CCN(Cc2ccccc2)CC1.Cl,-24.8%
13,CCN(CC)CCNC(C(=O)Nc1cc(C(F)(F)F)ccc1Cl)c1ccccc1 (centres unmarked),-76.4%
14,Nc1nc2c(c(=O)[nH]1)CN(Cc1ccccc1)CC2,7.8%
15,Cc1cc(C)c(N(C(=O)c2csnn2)C(C(=O)NC(C)(C)C)c2ccncc2)c(C)c1 (centres unmarked),9.01%
16,Cc1ccc(NC(=O)Cn2nc(C(=O)Nc3ccc(C)cc3)ccc2=O)cc1,10.8%
17,COc1ccc(C(CNC(=O)c2cccc(Br)c2)N2CCCC2)cc1 (centres unmarked),-31.6%
18,CN(C)CC(CCCCC(CN(C)C)C(=O)c1ccccc1)C(=O)c1ccccc1 (centres unmarked),9.78%
19,CCCN1C(=O)CC(C(=O)OC)=C1C,12.9%
20,COC(=O)C1C2C=CC3(CN(c4cccc(Cl)c4)C(=O)C13)O2 (centres unmarked),2.49%
21,NNC(=O)Cn1c(COc2ccc(Cl)cc2)nc2ccccc21,-9.34%
22,Cc1cccn2c(=O)c3cc(C(=O)N(C)C)n(C)c3nc12,2.7%
23,COc1ccc(-n2cnnc2SC(C)C(=O)Nc2cccc([N+](=O)[O-])c2)cc1 (centres unmarked),-59.3%
